This is an account of results in PubChem BioAssay AID1839 (Johns Hopkins Ion Channel Center, 2009).

About 220 (9.2%) of roughly 2,400 compounds were called active. Only a selection was taken, and actives are over-represented in it overall. Values without a mark were called inactive.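 Rule for the calls: active = signal change above the mean of dofetilide-free buffer controls plus 3 SD, so a positive margin; inactive = the rest.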

A short description of this experiment: nonspecific flux effects in parental CHO-K1, confirmation, counter-screen for hERG block protection project, cell-based, CHO-K1 parental line, FluxOR thallium flux (AID 1839).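 Note: compounds applied alone with no dofetilide to cells lacking hERG.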 To be noted: CHO-K1 parental cells, FluxOR thallium flux fluorescence; at 10 µM. On the technique in general: A counterscreen serves to expose hits that act by an unwanted route or on another target.
As for `CC/C(=C\C=C\[C@@H]1C=C[C@@H]2CCC[C@H]2[C@@H]1C(=O)c1ccc[nH]1)[C@@H]1O[C@@H]([C@@H](C)C(=O)O)CC[C@@H]1C`, the signal change vs control minus 3*SD hit threshold (margin above threshold, higher = more increase) is 83% (active).
The figure for `O=c1c2cc(Br)ccc2[nH]c(=S)n1-c1ccccc1` is -20.2%; for `CCCCN1C(=O)/C(=C/c2ccc(N3CCCCCC3)cc2)C(=O)NC1=S` it is -36%; for `Cc1ccc(/C=C2\C(=O)NC(=S)N(c3ccc(F)cc3)C2=O)s1` it is -30.1%.
The figure for `CN1C(=O)/C(=C/c2ccc(Cl)s2)C(=O)NC1=S` is -29.5%.
